Maximal activation data for 1 molecule are collected here from PubChem BioAssay AID743130 (Broad Institute, 2013).

Unmarked numbers belong to inactive results.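 Rule for the calls: active = fitted curve rises past 20% activation at a concentration no higher than the top valid tested dose; inactive = activity opposite to the expected signal increase, and the rest.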

The assay is described as follows: cell wall integrity pathway activation in yeast – S. cerevisiae reporter strain, C. neoformans project, dry powder, dose response (AID 743130). Conditions: S. cerevisiae Rlm1-lacZ reporter, luminescence, 4 h, active compounds read high.

Regarding `Cc1ccc(OCCn2c(=S)[nH]c3ccccc32)c(C(C)C)c1`, the maximal activation by setting is: (at 0.135 µM) 2.35%; (at 0.26 µM) 3.69%.
